Results reported in PubChem BioAssay AID1159580 (chemical genetic matrix, 2015).
About 2,000 (36%) of roughly 5,500 compounds were called active. Inconclusive results (about 18%) are left out. Cut-off read from the data, not from the text of the source: active = normalized growth mostly below about 0.91 (no sharp cut-off); inconclusive = no clear call, values can overlap the other calls; inactive = mostly above about 0.92. This is one part of the list.

Assay: chemical genetic growth profiling, strain panel (AID 1159580);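 note: tested at 20 µM; growth read once vehicle control cultures reached saturation at 30 °C; 1 = growth at the plate median or of vehicle wells; lower values mean less growth of the strain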
Conditions: growth OD

Measured: normalized growth

CC(C)=CCC1=C(O)c2ccccc2C(=O)C1=O
inactive: S. cerevisiae deletion strains, locus YJR075W, strain HOC1, hits give low values 1.03 | S. cerevisiae deletion strains, locus YKL009W, strain mrt4, hits give low values 0.945 | S. cerevisiae deletion strains, locus YKL190W, strain CNB1, hits give low values 0.951 | S. cerevisiae deletion strains, locus YLR039C, strain RIC1, hits give low values 0.705 | S. cerevisiae deletion strains, locus YLR058C, strain SHM2, hits give low values 0.954 | S. cerevisiae deletion strains, locus YLR102C, strain apc9, hits give low values 0.963 | S. cerevisiae deletion strains, locus YLR113W, strain HOG1, hits give low values 0.965 | S. cerevisiae deletion strains, locus YLR262C, strain YPT6, hits give low values 0.733 | S. cerevisiae deletion strains, locus YLR330W, strain CHS5, hits give low values 0.948 | S. cerevisiae deletion strains, locus YLR342W, strain FKS1 (second series), hits give low values 0.844 | S. cerevisiae deletion strains, locus YLR371W, strain rom2, hits give low values 0.939 | S. cerevisiae deletion strains, locus YLR418C, strain cdc73, hits give low values 1.03 | S. cerevisiae deletion strains, locus YML016C, strain PPZ1, hits give low values 0.958 | S. cerevisiae deletion strains, locus YML032C, strain rad52, hits give low values 0.906 | S. cerevisiae deletion strains, locus YML124C, strain tub3, hits give low values 0.935 | S. cerevisiae deletion strains, locus YMR078C, strain ctf18, hits give low values 0.921 | S. cerevisiae deletion strains, locus YMR263W, strain SAP30, hits give low values 1.01 | S. cerevisiae deletion strains, locus YMR307W, strain GAS1, hits give low values 0.721 | S. cerevisiae deletion strains, locus YNL067W, strain RPL9B, hits give low values 0.989 | S. cerevisiae deletion strains, locus YNL128W, strain TEP1, hits give low values 0.945 | S. cerevisiae deletion strains, locus YNL153C, strain GIM3, hits give low values 0.965 | S. cerevisiae deletion strains, locus YNL183C, strain NPR1, hits give low values 0.914 | S. cerevisiae deletion strains, locus YNL233W, strain BNI4, hits give low values 0.964 | S. cerevisiae deletion strains, locus YNL248C, strain rpa49, hits give low values 0.974 | S. cerevisiae deletion strains, locus YNL298W, strain CLA4, hits give low values 0.914 | S. cerevisiae deletion strains, locus YNL322C, strain KRE1, hits give low values 0.934 | S. cerevisiae deletion strains, locus YNR052C, strain pop2, hits give low values 0.918 | S. cerevisiae deletion strains, locus YOL012C, strain htz1 1.37 | S. cerevisiae deletion strains, locus YOL147C, strain pex11, hits give low values 0.953 | S. cerevisiae deletion strains, locus YOR061W, strain CKA2, hits give low values 0.953 | S. cerevisiae deletion strains, locus YOR069W, strain VPS5, hits give low values 0.934 | S. cerevisiae deletion strains, locus YOR136W, strain idh2, hits give low values 0.928 | S. cerevisiae deletion strains, locus YOR184W, strain ser1, hits give low values 0.894 | S. cerevisiae deletion strains, locus YOR231W, strain MKK1, hits give low values 0.966 | S. cerevisiae deletion strains, locus YOR316C, strain cot1, hits give low values 0.968 | S. cerevisiae deletion strains, locus YPL055C, strain LGE1, hits give low values 1.05 | S. cerevisiae deletion strains, locus YPL256C, strain CLN2, hits give low values 1.02 | S. cerevisiae deletion strains, locus YPR119W, strain clb2, hits give low values 0.967 | S. cerevisiae deletion strains, locus YPR163C, strain tif3, hits give low values 0.957 | S. cerevisiae deletion strains, locus YPR167C, strain met16, hits give low values 0.937 | S. cerevisiae deletion strains, strain wtn01, hits give low values 0.951 | S. cerevisiae strains, strain wild type, hits give low values 0.934
active: S. cerevisiae deletion strains, locus YKL068W, hits give low values 0.887 | S. cerevisiae deletion strains, locus YKL085W, strain MDH1 (second series), hits give low values 0.884 | S. cerevisiae deletion strains, locus YKL085W, strain MDH1, hits give low values 0.884 | S. cerevisiae deletion strains, locus YKL160W, strain elf1, hits give low values 0.741 | S. cerevisiae deletion strains, locus YKR001C, strain vps1, hits give low values 0.788 | S. cerevisiae deletion strains, locus YKR026C, strain gcn3, hits give low values 0.775 | S. cerevisiae deletion strains, locus YKR091W, strain srl3, hits give low values 0.809 | S. cerevisiae deletion strains, locus YLL001W, strain dnm1, hits give low values 0.598 | S. cerevisiae deletion strains, locus YLL026W, hits give low values 0.808 | S. cerevisiae deletion strains, locus YLL041C, strain sdh2, hits give low values 0.815 | S. cerevisiae deletion strains, locus YLR027C, strain aat2, hits give low values 0.823 | S. cerevisiae deletion strains, locus YLR221C, strain rsa3, hits give low values 0.819 | S. cerevisiae deletion strains, locus YLR258W, strain gsy2, hits give low values 0.797 | S. cerevisiae deletion strains, locus YLR262C, strain YPT6 (second series), hits give low values 0.334 | S. cerevisiae deletion strains, locus YLR268W, strain sec22, hits give low values 0.879 | S. cerevisiae deletion strains, locus YLR320W, strain mms22, hits give low values 0.741 | S. cerevisiae deletion strains, locus YLR342W, strain FKS1, hits give low values 0.727 | S. cerevisiae deletion strains, locus YLR357W, strain rsc2, hits give low values 0.837 | S. cerevisiae deletion strains, locus YLR370C, strain arc18, hits give low values 0.806 | S. cerevisiae deletion strains, locus YLR384C, strain iki3, hits give low values 0.818 | S. cerevisiae deletion strains, locus YML120C, strain ndi1, hits give low values 0.759 | S. cerevisiae deletion strains, locus YMR058W, strain fet3, hits give low values 0.651 | S. cerevisiae deletion strains, locus YMR125W, strain sto1, hits give low values 0.884 | S. cerevisiae deletion strains, locus YMR129W, hits give low values 0.773 | S. cerevisiae deletion strains, locus YMR205C, strain PFK2, hits give low values 0.837 | S. cerevisiae deletion strains, locus YMR223W, strain ubp8, hits give low values 0.864 | S. cerevisiae deletion strains, locus YMR231W, strain pep5, hits give low values 0.791 | S. cerevisiae deletion strains, locus YNL071W, strain lat1, hits give low values 0.837 | S. cerevisiae deletion strains, locus YNL209W, strain ssb2, hits give low values 0.715 | S. cerevisiae deletion strains, locus YNL250W, strain rad50, hits give low values 0.897 | S. cerevisiae deletion strains, locus YNL271C, strain bni1, hits give low values 0.892 | S. cerevisiae deletion strains, locus YNL307C, strain MCK1, hits give low values 0.904 | S. cerevisiae deletion strains, locus YNL322C, strain KRE1 (second series), hits give low values 0.791 | S. cerevisiae deletion strains, locus YNR049C, strain mso1, hits give low values 0.772 | S. cerevisiae deletion strains, locus YOL006C, strain TOP1, hits give low values 0.29 | S. cerevisiae deletion strains, locus YOR001W, strain rrp6, hits give low values 0.864 | S. cerevisiae deletion strains, locus YOR070C, strain gyp1, hits give low values 0.821 | S. cerevisiae deletion strains, locus YOR080W, strain dia2, hits give low values 0.789 | S. cerevisiae deletion strains, locus YOR083W, strain WHI5, hits give low values 0.772 | S. cerevisiae deletion strains, locus YOR106W, strain vam3, hits give low values 0.595 | S. cerevisiae deletion strains, locus YOR144C, strain elg1, hits give low values 0.933 | S. cerevisiae deletion strains, locus YOR265W, strain rbl2, hits give low values 0.822 | S. cerevisiae deletion strains, locus YOR270C, strain vph1, hits give low values 0.294 | S. cerevisiae deletion strains, locus YOR290C, strain snf2, hits give low values 0.778 | S. cerevisiae deletion strains, locus YPL051W, strain arl3, hits give low values 0.657 | S. cerevisiae deletion strains, locus YPL078C, strain atp4, hits give low values 0.678 | S. cerevisiae deletion strains, locus YPL106C, strain sse1, hits give low values 0.816 | S. cerevisiae deletion strains, locus YPL240C, strain hsp82, hits give low values 0.825 | S. cerevisiae deletion strains, locus YPL241C, strain CIN2, hits give low values 0.925 | S. cerevisiae deletion strains, locus YPR141C, strain kar3, hits give low values 0.839
